From PubChem
Most compounds without a hit are left out; they make up all but 3.9% or so of the library.
Platelet DG rel = inhibitors of platelet dense granule secretion, primary screen, cell-based, MLPCN, human platelets | inhibition, %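 (compounds screened at 7.5 µM in platelet-rich plasma)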 | human platelet-rich plasma, SFLLRN dense granule ATP release, luminescence | actives 0.22% (n = 300,000);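 active means mean replicate score, as percent of positive control, at or above 50; inconclusive means mean below 50 but at least one replicate at or above 50; inactive means mean and every replicate below 50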
TPT1 inh = Candida albicans TPT1 enzyme inhibitors, primary screen, biochemical, fluorescence polarization; inhibition, % at 5 µM; actives 0.81% (n = 300,000); recombinant caTPT1, FP RNA substrate dephosphorylation; tRNA 2'-phosphotransferase TPT1 (Candida albicans SC5314);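 active means inhibition above the mean of all tested compounds plus 3 SD, set per screening campaign, cut at about 24% in these data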;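 further: plate controls were DMSO alone for no effect and ferristatin control at 100 nM for full effect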
SKKanGAS inh = S. pyogenes SKKanGAS growth inhibitors in kanamycin, primary screen, streptokinase expression inhibitor project, SKKanGAS strain, BacTiter-Glo luminescence. 6 h. inhibition, % at 7.5 µM. actives 1.3% (n = 300,000). AID 1662, 2009;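 active means mean replicate score, as percent of positive control median, at least 50; inconclusive means mean below 50 but one replicate at or above 50; inactive means mean and every replicate below 50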;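 further: strain carries kanamycin resistance gene driven by streptokinase promoter and grows in 40 µg/ml kanamycin; loss of luminescence reflects streptokinase promoter inhibition or plain growth inhibition; 0% = median of DMSO wells and 100% = positive control at its reference dose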
PHOSPHO1 block = PubChem AID 1565 | recombinant PHOSPHO1, absorbance phosphatase assay | actives 1.1% (n = 290,000) | Phosphoethanolamine/phosphocholine phosphatase (Homo sapiens), Q8TCT1 | inhibition, % at 13.3 µM; in the data active means inhibition above about 60%
Rtt109 HAT inh = inhibitors of C. albicans Rtt109/Vps75 HAT, primary screen, biochemical, ThioGlo CoA-SH fluorescence, plate reader; AID 540336, 2011; actives 0.16% (n = 330,000); inhibition, % at 34.9 µM; purified Rtt109/Vps75, 4 h; Histone acetyltransferase RTT109 (Candida albicans (strain SC5314 / ATCC MYA-2876)), …;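 active means inhibition of at least 50% in every replicate; inconclusive means best replicate reaches 50% inhibition but some replicates fall short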
Target sequence (Q5AAJ8 whole entry, looked up): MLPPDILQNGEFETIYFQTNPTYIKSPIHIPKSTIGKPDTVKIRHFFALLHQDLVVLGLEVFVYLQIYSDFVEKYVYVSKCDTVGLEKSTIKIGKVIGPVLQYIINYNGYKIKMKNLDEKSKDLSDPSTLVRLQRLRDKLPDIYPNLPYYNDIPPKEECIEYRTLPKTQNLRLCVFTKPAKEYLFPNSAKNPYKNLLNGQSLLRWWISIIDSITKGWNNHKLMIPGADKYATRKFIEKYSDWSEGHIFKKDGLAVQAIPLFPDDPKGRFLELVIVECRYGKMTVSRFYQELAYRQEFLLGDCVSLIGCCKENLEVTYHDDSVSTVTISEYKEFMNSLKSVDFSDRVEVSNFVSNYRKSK
WT yeast gro inh = growth inhibition of WT strain, primary screen, mitochondrial fusion inhibitor project, WT and mutant strains, chemical genetic. inhibition, % at 10 µM. actives 2.1% (n = 190,000). mitochondrial fusion phenotypic screen; in the data active means inhibition above about 58%; tested in S. cerevisiae
* = called active by the depositor; u = inconclusive; x = no result given.

SMILES	Platelet DG rel	TPT1 inh	SKKanGAS inh	PHOSPHO1 block	Rtt109 HAT inh	WT yeast gro inh
C=CC[C@H](CC(=O)NCCO)C(=O)NC[C@@H](OC(=O)[C@@H](CC=C)CC(=O)OC(C)(C)C)c1ccccc1	x	x	x	x	3	x
O=c1c2ccccc2nc(/C=C/c2ccc([N+](=O)[O-])o2)n1CCCO	2	21	50*	-14	-7	65*
Cc1cc(C)nc(N2CCC(C(=O)NCCc3ccc(Cl)cc3)CC2)n1	0	-2	-7	56	-10	10
O=C(NCCCN1CCOCC1)c1cccc(NS(=O)(=O)c2ccc(Br)cc2)c1	x	x	x	x	-3	x
CCOC(=O)C1CCN(C(c2cc3c(C)ccc(C)c3[nH]c2=O)c2nnnn2C2CCCCC2)CC1 (stereo not drawn)	-10	14	-8	74*	5	36
COc1ccc2[nH]c3c(c2c1)CCN1C(=O)C(CC(=O)NCCCn2ccnc2)C[C@H](C(=O)N2CCCCC2)[C@@]31C (stereo partly drawn)	x	x	x	x	-4	x
COc1ccc(-c2nnc(-c3cc(OC)c(OC)c(OC)c3)o2)cc1OC	66*	-1	2	-14	-13	2
Cc1cc(C)c(-c2noc(C(=O)OC(C)(C)C)c2C(=O)OC(C)(C)C)c(C)c1	-4	0	72*	34	7	66*
Fc1cccc(CCN2C(=S)NC[C@@H]2Cc2ccccc2)c1	3	-4	2	-20	6	66*
O=C(O)c1nn(Cc2ncc(-c3cccc(Cl)c3)o2)c(=O)c2ccccc12	-17	3	-2	27	1	x
Cc1sc(-n2c(C)ccc2C)c(C#N)c1C	-6	2	-4	95*	11	11
Cc1[nH]n(-c2ccccc2)c(=O)c1C(=O)c1ccc([N+](=O)[O-])cc1	14	4	-5	4	-3	5
CC(=O)c1cccc(S(=O)(=O)N2CCC(C(=O)Nc3cccc(C(=O)NC4CC4)c3)CC2)c1	x	x	x	x	5	x
Cc1ccc(-c2nc(C=Nc3ccc(O)cc3)c(O)o2)cc1	1	x	4	18	-20	-7
COc1ccccc1CNC(=O)C(Cc1ccccc1)NC(=O)c1ccccc1 (stereo not drawn)	x	x	x	x	1	x
OC(CNCc1ccco1)Cn1c2ccc(Br)cc2c2cc(Br)ccc21 (stereo not drawn)	5	-2	52*	-2	-14	-26
Cc1cc2nc(C)n(CCCNC(=O)Nc3ccc(C#N)cc3)c2cc1C	0	-3	-9	60*	0	-1
C/C(=C\C(=O)OCCCCCCCCC(=O)O)C[C@@H]1OC[C@H](C[C@@H]2O[C@H]2[C@@H](C)[C@H](C)O)[C@@H](O)[C@H]1O	-5	-1	103*	x	-5	x
COc1ccc(-n2cnnc2SCC(=O)N2CCN(c3ccccc3)CC2)cc1	3	7	1	93*	-9	-17
N#Cc1c(C(F)(F)F)cc(-c2ccco2)nc1SCc1ccncc1	0	23	11	82*	-4	21
O=C(NNC(=S)NC(=O)c1cccc([N+](=O)[O-])c1)c1ccc(Br)cc1	-4	1	68*	18	0	x
Cc1cc(Nc2ccccc2)c2c([N+](=O)[O-])cc(C)c(C)c2n1	1	-1	17	-6	0	76*
COc1ccc(OC)c(NC(=O)COC(=O)Cc2ccc(Br)cc2)c1	-3	-2	-1	44	6	67*
O=C(CN1C(=O)COc2ccc(S(=O)(=O)N3CCCCCC3)cc21)NCc1ccc(F)cc1	7	-1	1	-9	19	x
O=C(CN1CCc2ccccc2C1)Nc1ccccc1N1CCCCCC1	2	-4	86*	1	0	61*
SMILES	Platelet DG rel	TPT1 inh	SKKanGAS inh	PHOSPHO1 block	Rtt109 HAT inh	WT yeast gro inh
CCc1ccccc1N(C1=NCCCS1)S(=O)(=O)c1ccc(C(C)(C)C)cc1	-11	-1	-8	-21	39	66*
COc1c(/C=C2\SC(=Nc3ccccc3Cl)NC2=O)cccc1[N+](=O)[O-]	u	1	16	29	-9	x
COc1ccc(C(=O)NCc2ccc(N3CCN(C(=O)OC(C)(C)C)CC3)cc2)cc1	2	-3	0	-8	5	-15
O=C(COC(=O)C1CCC1)Nc1ccccc1Sc1ccccc1	-3	1	-5	7	1	-11
Cc1c(C(=O)NCc2ccc3c(c2)OCO3)oc2ccc(Br)cc12	-5	2	11	-4	-1	62*
O=C(C[n+]1cccc2ccccc21)c1ccccc1	2	11	-7	5	4	-4
C/C(=N\NC(=O)c1ccc(C)cc1)c1c(C)[nH]n(-c2ccccc2)c1=O	-1	x	56*	24	-4	x
Cc1cc(C)nc(Nc2ncc(O)n2-c2ccccc2)n1	-1	5	0	8	-7	64*
COc1ccc(Oc2c(C)oc3c(CN4CCOCC4)c(O)ccc3c2=O)cc1	-8	2	-13	60*	-32	2
COc1ccc(C(=O)NC(=S)NNC(=O)c2cccnc2)cc1	3	1	14	-110	2	x
COc1cc(C(=O)NNC(=S)NC(=O)c2ccc(Cl)cc2)cc(OC)c1OC	-18	-1	93*	69*	4	-1
Cc1ccc(N)cc1NC(=O)CN1CCOCC1	-2	0	-2	14	11	x
O=C(NC(=S)Nc1ccc(Oc2ccccc2)cc1)c1ccc(Cl)cc1	-3	-2	8	16	55*	24
CCOC(=O)c1c(N)sc2c1CCC(CC)C2 (stereo not drawn)	1	-8	-1	51	5	8
CCn1ccnc1CN1CCc2c([nH]c3ccccc23)C1C1CCCCC1 (stereo not drawn)	1	-3	79*	-8	2	65*
O=C(CSc1nc(-c2ccc(Cl)cc2)[nH]c(=O)n1)Nc1cccc(Cl)c1	-2	-1	59*	42	23	x
CC(NC(=O)/C(C#N)=C/c1ccco1)c1ccccc1 (stereo not drawn)	-1	2	3	8	3	x
Nc1c(C(=O)Nc2ccccc2)sc2nc3c(c(-c4ccco4)c12)CCC3	2	11	1	87*	10	-31
O=C(O)c1ccccc1NS(=O)(=O)c1cccc(-n2sc3ccccc3c2=O)c1	-9	5	9	35	153*	x
COc1cc(/C=C/c2nc3ccccc3s2)cc(OC)c1O	-17	16	0	28	-7	3
Cc1c(C(=O)Nc2ccccc2)csc1-c1ccccc1	30	3	1	5	9	31
Cc1cc(N2CCN(C(=O)c3ccco3)CC2)n2nc(C)c(-c3ccccc3)c2n1	-1	x	7	-46	-7	63*
CCc1nc(SCC(=O)N2c3ccccc3CC2C)c2c(C)c(C)sc2n1 (stereo not drawn)	5	1	50*	58	-3	26
